Our source for the growth values is PubChem BioAssay (NCI).

This is part of a sample that, as a whole, favours compounds with a hit. Of some 83,000 tested, about 20% had one in any assay.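 Growth was measured after 48 h exposure to one concentration of compound in 96-well plates. Values under 10 count as active.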 Unmarked numbers belong to inactive results. Calls of active or inactive are those of the source.

Test systems include HCT-15 colon; HT29 colon; SNB-75 CNS; SNB-19 CNS; U251 CNS; PC-3 prostate; SK-MEL-5 melanoma; UACC-62 melanoma; LOX IMVI melanoma; SK-MEL-28 melanoma; SK-MEL-2 melanoma; EKVX NSCLC; SN12C renal; UO-31 renal; TK-10 renal; ACHN renal; CAKI-1 renal; A498 renal; CCRF-CEM leukemia; MOLT-4 leukemia.
What all share (assay): NCI-60 one-dose screen, 48 h (100 = growth as untreated, 0 = no growth, -100 = all killed)
Conditions in all cases: 10 µM unless noted

Consider `CNC(=O)c1cc(-c2ccc(NC(=S)Nc3cccc(C(F)(F)F)c3)cc2)nc2cccnc12`, for which the growth in the experiment with HCT-15 colon is 98.2%; in the experiment with HT29 colon, 99.7%; in the experiment with SNB-75 CNS it was 91.2%; with SNB-19 CNS, 94.7%; with U251 CNS it was 95.3%; in the experiment with PC-3 prostate, 96.1%. In addition, the growth in the experiment with SK-MEL-5 melanoma is 96.2%; in the experiment with UACC-62 melanoma, 89.9%; with LOX IMVI melanoma it was 95.3%; in the experiment with SK-MEL-28 melanoma it was 99.9%; with SK-MEL-2 melanoma, 103%; in the experiment on EKVX NSCLC, 98.1%. The growth in the experiment on SN12C renal is 97.3%; in the experiment on UO-31 renal it was 81.8%; in the experiment with TK-10 renal, 102%; with ACHN renal, 94.8%; in the experiment on CAKI-1 renal, 91.3%; in the experiment with A498 renal it was 88.8%. For the same compound, the growth in the experiment on CCRF-CEM leukemia was 88%; in the experiment with MOLT-4 leukemia it was 117%.
In the case of `Clc1ccc2c(N/N=C/c3c[nH]c4ccccc34)ccnc2c1`, the growth is -82.7% (active) in the experiment with HCT-15 colon; -72.3% (active) in the experiment on HT29 colon; -96.2% (active) in the experiment with SNB-75 CNS; -92.4% (active) with SNB-19 CNS; -84.1% (active) in the experiment on U251 CNS; -81% (active) in the experiment with PC-3 prostate. Further, the growth was -98.4% (active) in the experiment on SK-MEL-5 melanoma; -61.7% (active) in the experiment on UACC-62 melanoma; -92.9% (active) with LOX IMVI melanoma; -92.7% (active) in the experiment on SK-MEL-28 melanoma; -82.2% (active) with SK-MEL-2 melanoma; -79.3% (active) in the experiment with EKVX NSCLC. Also, the growth with SN12C renal was -77.2% (active); in the experiment on UO-31 renal, -95.1% (active); in the experiment with TK-10 renal, -91.9% (active); in the experiment on ACHN renal it was -98.1% (active); in the experiment on CAKI-1 renal, -97.5% (active); in the experiment with A498 renal, -93.6% (active). For the same compound, the growth was -10% (active) with CCRF-CEM leukemia and -48.5% (active) with MOLT-4 leukemia.
`O=C(/C=C/c1cccc(F)c1)c1cccc(OCCCCOc2cccc(C(=O)/C=C/c3cccc(F)c3)c2)c1`: the growth in the experiment on HCT-15 colon is 97.6%; with HT29 colon it was 106%; in the experiment on SNB-75 CNS it was 102%; in the experiment on SNB-19 CNS, 94%; with U251 CNS, 105%; in the experiment on PC-3 prostate, 97.6%. Moreover, the growth with SK-MEL-5 melanoma was 98.6%; in the experiment with UACC-62 melanoma it was 94.8%; in the experiment on LOX IMVI melanoma, 95.2%; in the experiment with SK-MEL-28 melanoma it was 105%; in the experiment with SK-MEL-2 melanoma it was 101%; in the experiment on EKVX NSCLC it was 99%. The growth in the experiment with SN12C renal is 95.2%; in the experiment on UO-31 renal, 96%; with TK-10 renal, 100%; in the experiment with ACHN renal, 100%; with CAKI-1 renal, 99.1%; in the experiment with A498 renal, 110%. In addition, the growth was 102% in the experiment with CCRF-CEM leukemia and 95% in the experiment on MOLT-4 leukemia.
As to `CCCCCCNC(=O)Oc1ccc(/C(=C(/C)c2ccc(Cl)cc2)c2ccc(OCCN3CCCCCC3)cc2)cc1`, the growth was 9.59% (active) with HCT-15 colon; 21.3% in the experiment with HT29 colon; 99.6% in the experiment with SNB-75 CNS; 68.4% in the experiment with SNB-19 CNS; 55.8% in the experiment with U251 CNS; 49.2% in the experiment on PC-3 prostate. The growth was 73.6% in the experiment with SK-MEL-5 melanoma; 63.8% with UACC-62 melanoma; 32.8% with LOX IMVI melanoma; 84% with SK-MEL-28 melanoma; 108% in the experiment on SK-MEL-2 melanoma; 76.8% in the experiment with EKVX NSCLC. The growth is 70% in the experiment with SN12C renal; 51.8% in the experiment with UO-31 renal; 95.8% in the experiment with TK-10 renal; 87.3% in the experiment with ACHN renal; 64.9% in the experiment with CAKI-1 renal; 74.5% in the experiment on A498 renal. The values for the growth in the experiment on CCRF-CEM leukemia and in the experiment on MOLT-4 leukemia were 46.2% and 33.3%, respectively.
In the case of `O=C(CCCCCCN1CC(=O)N2[C@@H](C3CC3)c3[nH]c4ccccc4c3C[C@H]2C1=O)NO`, the growth was 92.9% in the experiment with HCT-15 colon; 78.3% in the experiment with HT29 colon; 58.7% in the experiment with SNB-75 CNS; 68.4% in the experiment on SNB-19 CNS; 53.1% in the experiment on U251 CNS; 74.7% with PC-3 prostate. Further, the growth in the experiment on SK-MEL-5 melanoma was 44.1%; in the experiment on UACC-62 melanoma it was 31.8%; in the experiment with LOX IMVI melanoma, 33.2%; in the experiment on SK-MEL-28 melanoma it was 32.3%; with SK-MEL-2 melanoma, 76.5%; in the experiment with EKVX NSCLC, 85.7%. Besides, the growth is 79% with SN12C renal; 70.1% in the experiment with UO-31 renal; 79.2% in the experiment with TK-10 renal; 67.6% in the experiment on ACHN renal; 69.3% in the experiment on CAKI-1 renal; 98.8% in the experiment with A498 renal. For the same compound, the growth was 19.9% in the experiment on CCRF-CEM leukemia and 16% with MOLT-4 leukemia.
Take `N#Cc1c(-c2cccs2)cc(-c2cnccn2)nc1SCC(=O)N/N=C/c1cccs1`: the growth in the experiment on HCT-15 colon was 62.8%; in the experiment with HT29 colon it was 30.9%; in the experiment on SNB-75 CNS, 42.8%; in the experiment on SNB-19 CNS, 47.7%; with U251 CNS, 19.5%; with PC-3 prostate, 53.6%. Also, the growth in the experiment with SK-MEL-5 melanoma is 20.5%; in the experiment on UACC-62 melanoma, 55.6%; with LOX IMVI melanoma it was 7.29% (active); in the experiment on SK-MEL-28 melanoma, 27.5%; in the experiment on SK-MEL-2 melanoma, 78.5%; with EKVX NSCLC it was 59%. In addition, the growth in the experiment on SN12C renal is 52.1%; with UO-31 renal it was 89.1%; in the experiment with TK-10 renal it was 65.1%; with ACHN renal, 49.8%; with CAKI-1 renal it was 30%; in the experiment with A498 renal, 25.5%. In addition, the growth with CCRF-CEM leukemia was 90.6%; in the experiment with MOLT-4 leukemia, 85.2%.
Take `O=C(CCCCCC/C=C\c1csc(Br)n1)NO`: the growth with HCT-15 colon was 90.9%; in the experiment with HT29 colon it was 84.5%; in the experiment on SNB-75 CNS, 64.8%; in the experiment with SNB-19 CNS, 97%; in the experiment on U251 CNS it was 91.4%; in the experiment on PC-3 prostate, 82%. In addition, the growth is 97.1% in the experiment with SK-MEL-5 melanoma; 74.5% in the experiment with UACC-62 melanoma; 70.1% with LOX IMVI melanoma; 92.4% in the experiment with SK-MEL-28 melanoma; 101% in the experiment on SK-MEL-2 melanoma; 94% in the experiment with EKVX NSCLC. Also, the growth in the experiment on SN12C renal was 98.2%; in the experiment on UO-31 renal it was 60.6%; in the experiment with TK-10 renal, 59.4%; with ACHN renal, 82.8%; in the experiment with CAKI-1 renal it was 78.7%; in the experiment on A498 renal it was 87.1%. In addition, the growth with CCRF-CEM leukemia was 52.7%; in the experiment with MOLT-4 leukemia, 63.7%.
